Test results as given in PubChem BioAssay (NCATS).
Results filed as inconclusive are left out. Activity calls are given as the source filed them. Unless noted, calls follow the shape of the dose curve; as a rule, active = well fitted cell-killing curve with a large enough effect; inconclusive = small, poorly fitted or top-dose-only effect, or effect the other way; inactive = no such curve, though single readings can be large or run the other way.

What was measured:
[1] = Quantitative High-Throughput drug screen in 47 multiple myeloma cell lines against the NCATS MIPE library collection: KMS28PE_JCRB cell viability assay (AID 1918983); also: nearly all actives have a fitted effect of over 35% in size
Procedure, shortened: (§1)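 Myeloma cells (500/well) treated with MIPE 4.0 compounds for 48 h at 37 °C, 5% CO2. Viability read as ATP via CellTiter-Glo luminescence after 5 min at RT; DMSO-only wells = 100%, media-only = 0% viability.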

[2] = Quantitative High-Throughput drug screen in 47 multiple myeloma cell lines against the NCATS MIPE library collection: KMS34_JCRB cell viability assay (AID 1918985); also: nearly all actives have a fitted effect of over 40% in size
Procedure, shortened: as §1

[3] = Quantitative High-Throughput drug screen in 47 multiple myeloma cell lines against the NCATS MIPE library collection: OCIMY7_PLB cell viability assay (AID 1918987); also: nearly all actives have a fitted effect of over 65% in size
Procedure, shortened: as §1

[4] = Quantitative High-Throughput drug screen in 47 multiple myeloma cell lines against the NCATS MIPE library collection: OCIMY5_PLB cell viability assay (AID 1918988); also: nearly all actives have a fitted effect of over 65% in size
Procedure, shortened: as §1

[5] = Quantitative High-Throughput drug screen in 47 multiple myeloma cell lines against the NCATS MIPE library collection: OPM1_PLB cell viability assay (AID 1918989); also: nearly all actives have a fitted effect of over 40% in size
Procedure, shortened: as §1

[6] = Quantitative High-Throughput drug screen in 47 multiple myeloma cell lines against the NCATS MIPE library collection: SKMM1_PLB cell viability assay (AID 1919863); settings: SKMM1 myeloma viability, CellTiter-Glo ATP, 48 h; viability: stronger effect = lower value; also: nearly all actives have a fitted effect of over 35% in size
Procedure, shortened: as §1

[7] = Quantitative High-Throughput drug screen in 47 multiple myeloma cell lines against the NCATS MIPE library collection: XG6_PLB cell viability assay (AID 1919865); also: nearly all actives have a fitted effect of over 40% in size
Procedure, shortened: as §1

[8] = Quantitative High-Throughput drug screen in 47 multiple myeloma cell lines against the NCATS MIPE library collection: XG1_PLB cell viability assay (AID 1919866); also: nearly all actives have a fitted effect of over 35% in size
Procedure, shortened: as §1

[9] = Quantitative High-Throughput drug screen in 47 multiple myeloma cell lines against the NCATS MIPE library collection: VP6_DJ cell viability assay (AID 1919867); also: nearly all actives have a fitted effect of over 40% in size
Procedure, shortened: as §1

[10] = Quantitative High-Throughput drug screen in 47 multiple myeloma cell lines against the NCATS MIPE library collection: PE2_PLB cell viability assay (AID 1919869); also: nearly all actives have a fitted effect of over 35% in size
Procedure, shortened: as §1

[11] = Quantitative High-Throughput drug screen in 47 multiple myeloma cell lines against the NCATS MIPE library collection: PCM6_Riken cell viability assay (AID 1919870); also: nearly all actives have a fitted effect of over 30% in size
Procedure, shortened: as §1

[12] = Quantitative High-Throughput drug screen in 47 multiple myeloma cell lines against the NCATS MIPE library collection: OPM2_DSMZ cell viability assay (AID 1919872); also: nearly all actives have a fitted effect of over 30% in size
Procedure, shortened: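 Primary qHTS used for cherry-picking: cells at 500/well, library compounds for 48 h (37C, 5% CO2), luminescent ATP assay.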

[13] = qHTS drug screen for cell cycle checkpoint inhibitors in PARPi-resistant BRCA-mutant ovarian cancer cell lines. (AID 1963452; calls by dose curve); settings: PEO1/OlaR viability, CellTiter-Glo luminescence, 96 h; for Z-AUC: stronger effect = lower value
Procedure, shortened: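 PEO1, PEO4 and PEO1/OlaR ovarian cancer cells, 600 per well, exposed 96 h at 37C to a dilution series. Viability read by CellTiter-Glo luminescence, normalized to DMSO and empty wells; activity summarized as Z-AUC.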

[14] = Quantitative High-Throughput drug screen in 47 multiple myeloma cell lines against the NCATS MIPE library collection: U266_ATCC cell viability assay (AID 1919864); also: nearly all actives have a fitted effect of over 35% in size
Procedure, shortened: as §1

[15] = Quantitative High-Throughput drug screen in 47 multiple myeloma cell lines against the NCATS MIPE library collection: UTMC2_PLB cell viability assay (AID 1919868); settings: CellTiter-Glo ATP luminescence, 48 h; viability (% of DMSO control): at 45.8 µM (top of the series) unless noted; also: nearly all actives have a fitted effect of over 55% in size
Procedure, shortened: as §1

[16] = Quantitative High-Throughput drug screen in 47 multiple myeloma cell lines against the NCATS MIPE library collection: RPMI8226_ATCC cell viability assay (AID 1919871); also: nearly all actives have a fitted effect of over 30% in size
Procedure, shortened: as §1

[17] = Quantitative High-Throughput drug screen in 47 multiple myeloma cell lines against the NCATS MIPE library collection: KMS11_JCRBsus cell viability assay (AID 1919873); also: nearly all actives have a fitted effect of over 50% in size
Procedure, shortened: as §1

[18] = Quantitative High-Throughput drug screen in 47 multiple myeloma cell lines against the NCATS MIPE library collection: KMS28BM_JCRB cell viability assay (AID 1919874); also: nearly all actives have a fitted effect of over 35% in size
Procedure, shortened: as §1

[19] = qHTS for identification of novel therapeutic agents for treatment of microphthalmiaassociated transcription factor (MiT) renal cell carcinoma (RCC) (AID 1963991; calls by dose curve); settings: CellTiter-Glo, 48 h; for Potency: active = Z-AUC below -0.8 in all three lines; for z-score: stronger effect = lower value
Procedure, shortened: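 Three TFE3-fusion RCC cell lines (UOK109, UOK124, UOK145), 500 cells/well, were exposed to the 1912-compound MIPE 4.0 library for 48 hours at 37 C. Viability was read by CellTiter-Glo luminescence, normalised to DMSO (100%) and empty wells (0%), with 11-concentration curve fits.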

[20] = measured here: PEO1 parental Z-AUC
[21] = TFE3-RCC UOK109 viability, measured here: UOK109 Z-AUC
[22] = TFE3-RCC viability, measured here: UOK124 Z-AUC
[23] = TFE3-RCC viability, measured here: UOK145 Z-AUC
Potency is read from the fitted curve at half-maximal effect.

O=C(NCCCNc1nc(Nc2cccc(NC(=O)N3CCCC3)c2)ncc1I)c1cccs1
1.02: Z-AUC [13, 20]
0.426: Z-AUC ([13]; measured here: PEO4 Z-AUC)
active: Potency [1] 18700 nM | Potency [2] 1050 nM | Potency [3] 1870 nM | Potency [4] 13200 nM | Potency [5] 3720 nM | Potency [6] 20900 nM | Potency [7] 1320 nM | Potency [8] 1050 nM | Potency [9] 2090 nM | Potency [10] 1180 nM | Potency [11] 5260 nM | Potency [12] 16600 nM
inactive: Z-AUC [13] 1.15

O=c1c2ccccc2nc2n1CCc1c-2[nH]c2ccccc12
inactive: Potency [1] | Potency [2] | Potency [14] | Potency [7] | Potency [9] | Potency [15] | Potency [16] | Potency [12]
active: Potency [3] 18700 nM | Potency [6] 23500 nM | Potency [11] 13200 nM

O=C(CCCCCCC(=O)Nc1ccc([C@H]2O[C@@H](CSc3nc(-c4ccccc4)c(-c4ccccc4)o3)C[C@@H](c3ccc(CO)cc3)O2)cc1)NO
active: Potency [1] 16600 nM | Potency [2] 6620 nM | Potency [4] 11800 nM | Potency [5] 8330 nM | Potency [6] 23500 nM | Potency [7] 14800 nM | Potency [8] 10500 nM | Potency [9] 7430 nM | Potency [15] 8330 nM | Potency [10] 14800 nM | Potency [11] 13200 nM | Potency [16] 18700 nM | Potency [12] 20900 nM | Potency [17] 11800 nM
inactive: Z-AUC [13] 0.612
0.641: Z-AUC ([13]; measured here: PEO4 Z-AUC)
1.26: Z-AUC [13, 20]

CNC(=O)CN1CCC(Oc2cc3c(Nc4cccc(Cl)c4F)ncnc3cc2OC)CC1
0.199: Z-AUC ([13]; measured here: PEO4 Z-AUC)
inactive: Potency [7] | Z-AUC [13] 0.332
active: Potency [1] 83.3 nM | Potency [2] 37.2 nM | Potency [3] 83.3 nM | Potency [4] 11.8 nM | Potency [8] 23.5 nM | Potency [9] 18.7 nM | Potency [15] 33.2 nM | Potency [12] 83.3 nM | Potency [18] 18.7 nM | Potency ([19]; TFE3-RCC UOK109 viability) 1870 nM
0.682: Z-AUC [13, 20]
-2.86: z-score [19, 21]
-1.75: z-score [19, 23]
-2.18: z-score [19, 22]

CCCCc1nc2cc(C=CC(=O)NO)ccc2n1CCN(CC)CC
active: Potency [1] 526 nM | Potency [2] 372 nM | Potency [3] 935 nM | Potency [4] 41.8 nM | Potency [6] 590 nM | Potency [14] 935 nM | Potency [7] 4690 nM | Potency [8] 1480 nM | Potency [9] 10.5 nM | Potency [15] 264 nM | Potency [10] 1660 nM | Potency [11] 13.2 nM | Potency [16] 1320 nM | Potency [12] 833 nM | Potency [17] 372 nM

Cc1[nH]c2ccccc2c1CCNCc1ccc(C=CC(=O)NO)cc1
-1.86: z-score [19, 21]
-1.46: z-score [19, 23]
-3.24: z-score [19, 22]
active: Potency [1] 59 nM | Potency [2] 52.6 nM | Potency [3] 74.3 nM | Potency [4] 41.8 nM | Potency [6] 105 nM | Potency [14] 132 nM | Potency [7] 148 nM | Potency [8] 105 nM | Potency [9] 18.7 nM | Potency [15] 14.8 nM | Potency [10] 93.5 nM | Potency [11] 66.2 nM | Potency [16] 118 nM | Potency [12] 93.5 nM | Potency ([19]; TFE3-RCC UOK109 viability) 418 nM

COc1ccc(CC2SC(=O)NC2=O)cc1C(=O)NCc1ccc(C(F)(F)F)cc1 (stereo unspecified)
inactive: Potency [1] | Potency [2] | Potency [4] | viability [6] 115% | Potency [16] | Potency [18] | Z-AUC [13] 1.34
1.12: Z-AUC ([13]; measured here: PEO4 Z-AUC)
active: Potency [5] 6620 nM | Potency [11] 7430 nM
1.11: Z-AUC [13, 20]

Cc1cc(Nc2nc(N[C@@H](C)c3ccc(F)cc3)c(C#N)cc2F)n[nH]1
-0.871: Z-AUC ([13]; measured here: PEO4 Z-AUC)
inactive: Z-AUC [13] 0.0536
active: Potency [1] 935 nM | Potency [2] 833 nM | Potency [3] 418 nM | Potency [4] 4180 nM | Potency [14] 16600 nM | Potency [7] 1050 nM | Potency [8] 235 nM | Potency [9] 4690 nM | Potency [10] 935 nM | Potency [11] 16600 nM | Potency [16] 11800 nM | Potency [12] 4690 nM
-0.395: Z-AUC [13, 20]

COCCn1c2c([n+](Cc3cnccn3)c1C)C(=O)c1ccccc1C2=O
-3.48: Z-AUC ([13]; measured here: PEO4 Z-AUC)
-3.26: Z-AUC [13, 20]
active: Potency [1] 26.4 nM | Potency [2] 5.3 nM | Potency [3] 296 nM | Potency [4] 7.4 nM | Potency [5] 29.6 nM | Potency [6] 37.2 nM | Potency [7] 20.9 nM | Potency [8] 7.4 nM | Potency [9] 14.8 nM | Potency [15] 41.8 nM | Potency [10] 18.7 nM | Potency [16] 23.5 nM | Potency [12] 59 nM | Potency [17] 13.2 nM | Potency [18] 14.8 nM | Potency [13] 49 nM

CN(C)CCCN=c1c2ccccc2n(C)c2[nH]c(=O)n(C)c(=O)c12
inactive: Z-AUC [13] 0.193
active: Potency [1] 16600 nM | Potency [2] 18700 nM | Potency [4] 18700 nM | Potency [6] 14800 nM | Potency [7] 5900 nM | Potency [8] 14800 nM | Potency [9] 14800 nM | viability (% of DMSO control) [15] 91.5% | Potency [10] 16600 nM | Potency [11] 14800 nM | Potency [12] 20900 nM | Potency [17] 14800 nM | Potency [18] 16600 nM
1.54: Z-AUC ([13]; measured here: PEO4 Z-AUC)
1.79: Z-AUC [13, 20]

CC(=O)Nc1sc2c(c1-c1nc3ccccc3s1)CNC2
active: Potency [1] 20900 nM | Potency [2] 6620 nM | Potency [4] 16600 nM | Potency [5] 18700 nM | Potency [6] 16600 nM | Potency [14] 16600 nM | Potency [7] 9350 nM | Potency [8] 14800 nM | Potency [9] 11800 nM | Potency [10] 20900 nM | Potency [11] 14800 nM | Potency [16] 14800 nM | Potency [18] 14800 nM
